From PubChem
Shiga inhibitor – Shiga toxin inhibition | Vero cells, Shiga toxin protein synthesis inhibition reporter | inhibition, % at 38.7 µM | 290,000 tested, 9.2% active; in the data active = inhibition mostly above about 28%, no sharp cut-off; inactive = mostly below about 43%; also: 0% is about no effect
Cycloheximide cs – affects cycloheximide protein synthesis inhibition readout, counter-screen | cell reporter, cycloheximide protein synthesis inhibition counterscreen | max response, % | 300,000 tested, 12% active; in the data active = max response mostly above about 13%, no sharp cut-off; inactive = mostly below about 14%; also: read at 38.3 µM for the half of the compounds with a filed dose; 0% is about no effect
LmPK inhibitor – LmPK (Leishmania mexicana) enzyme inhibition. 290,000 tested, 0.37% active. Q27686. Potency, µM (titrated, usually from 57.5 µM), for the others: top-dose activity change, negative = inhibition, usual class: inhibitors. purified LmPK, Kinase-Glo ATP luminescence, 1 h; also: potency is read from the fitted curve at half-maximal effect; % is scaled to controls: 0 for no effect and ±100 for the full control effect
Target sequence (Q27686 whole entry, looked up): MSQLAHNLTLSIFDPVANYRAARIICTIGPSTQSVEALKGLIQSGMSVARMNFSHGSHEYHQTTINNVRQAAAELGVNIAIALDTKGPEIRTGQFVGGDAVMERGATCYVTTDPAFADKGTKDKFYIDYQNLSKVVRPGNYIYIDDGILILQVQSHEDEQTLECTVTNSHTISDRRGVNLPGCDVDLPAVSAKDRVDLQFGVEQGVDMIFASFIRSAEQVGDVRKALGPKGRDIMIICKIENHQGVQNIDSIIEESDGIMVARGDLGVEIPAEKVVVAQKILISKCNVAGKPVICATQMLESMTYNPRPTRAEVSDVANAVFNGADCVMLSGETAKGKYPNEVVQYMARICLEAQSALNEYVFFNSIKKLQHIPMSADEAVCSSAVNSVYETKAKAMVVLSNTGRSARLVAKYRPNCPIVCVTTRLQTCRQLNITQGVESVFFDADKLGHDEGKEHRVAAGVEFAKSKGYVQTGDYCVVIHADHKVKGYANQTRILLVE
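qHTS format; LmPK 0.1 nM; substrates PEP 0.5 mM and ADP 0.1 mM. One-hour room-temperature incubation, then coupled luciferase luminescence; 0.5 nM enzyme wells mark activation.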
NS1 inh – blocks influenza NS1 protein function | 270,000 tested, 0.4% active | Potency, µM (doses to about 46.1 µM), for inactives: at the top dose activity, positive = more growth; calls by dose curve; also: potency is read from the fitted curve at half-maximal effect; actives are rising curves; nearly all actives have a fitted effect of over 50% in size
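A cell-based growth assay was used: compounds that relieve NS1-induced slow growth of budding yeast raise OD600. Assay medium was yeast nitrogen base with ammonium sulphate and -URA supplement, pH 6.0, with 2% galactose.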
FBPA Giardia inh – blocks Giardia fructose-bisphosphate aldolase activity. purified Giardia FBPA. 290,000 tested, 0.71% active. Potency, µM (series often up to 59.6 µM), for the others: top-dose activity, negative = inhibition, usual class: inhibitors. A8B2U2; also: potency is read from the fitted curve at half-maximal effect; % is scaled to controls: 0 for no effect and ±100 for the full control effect; nearly all actives have a fitted effect of over 55% in size
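40 nM FBPA preincubated 10 min at RT with compound (up to 57.5 uM final), then substrate plus GAPDH/TPI/NAD/arsenate coupling and diaphorase/resazurin added. Fluorescence read after 20 min at RT, 525/598 nm.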
The depositor's hits bear a star; ? = inconclusive; nt = no result shown; + = active, no number; [ ] = another dose, or the depositor's remark. Rows were chosen to be rich in hits. Some 14% of all compounds tested hit in one or more screens of this group. Unless noted, calls follow the shape of the dose curve; as a rule, active = well fitted curve in the direction sought with a large enough effect; inconclusive = small, poorly fitted or top-dose-only effect, or another doubt; inactive = no such curve, though single readings can be large; an effect the other way counts as inactive or inconclusive.

SMILES	Shiga inhibitor	Cycloheximide cs	LmPK inhibitor	NS1 inh	FBPA Giardia inh
C[C@@]12C=Cc3occc3[C@H]1CC[C@]13CC(=O)[C@@H](CC[C@H]12)C3	2	15	nt	nt	3%
CC1CC(C)CN(CCCNC(=O)c2nn(C)c3c2CS(=O)(=O)c2ccccc2-3)C1 (configuration not stated)	12	-4	1%	-16%	-9%
O=C(NNC(=S)Nc1ccccc1)c1cccc(Br)c1	33	26*	-1%	-15%	13%
COc1ccccc1C(=O)Nc1ccc(C(=O)N2CCCCC2)cc1	-1	13*	-5%	-5%	-3%
COc1ccc(CNC(=O)c2ccc3c(c2)N(C)CCS3)cc1	23	+	-1%	6%	4%
CC(C)(C)c1cccc(/C=N/O)c1O	-6	-3	3%	-7%	-5%
O=C(/C=C/NNC(=O)c1ccccc1)c1ccccc1	20	27*	5%	-30%	?
COc1ccccc1/C=N/NC(=O)CSc1ccc2ccccc2n1	70*	25*	3%	-15%	?
CCCn1c(C)nc2c(NCCCN(CC)CC)nc(C)nc21	nt	nt	nt	nt	5%
O=C(COc1ccc(Br)cc1)N1CCC(c2ccccc2)C1 (configuration not stated)	75	23*	0%	-25%	0%
CCCCN1C(=O)/C(=C/C=C2\SCCN2C)SC1=S	67*	33*	-12%	nt	-21%
Cc1cc(C)n(C(=O)c2c([N+](=O)[O-])c(C)nn2C)n1	-3	1	-2%	-4%	-2%
O=c1c2ccccc2oc2ncccc12	57	55*	3%	-10%	0%
O=C(O)c1cccc(Cl)n1	12	1	6%	-3%	-24%
COC(=O)c1ccc(NN=Nc2ccc(C)cc2)cc1	47*	59*	-23%	-4%	-14%
CCOC(=O)CNC(=O)c1cc(OC)cc(OC)c1	33	7	-1%	nt	1%
CCN1CCN(C(CNC(=O)c2ccc3c(c2)OCO3)c2cccnc2)CC1 (configuration not stated)	33	20*	3%	-19%	6%
CN(C(=O)COC(=O)CNC(=O)c1ccc2ccccc2c1)c1c(N)n(Cc2ccccc2)c(=O)[nH]c1=O	-11	-2	-7%	-2%	?
CCOc1ccc2nc(NC(=O)CSc3nc4cccnc4n3C)sc2c1	-20	-4	4%	-38%	2%
Cc1[nH]c2ccccc2c1C(=O)CSc1ccc(F)cc1	52	23*	1%	1%	12%
C=C(C)CSCc1nc2ccccc2[nH]1	54	37*	-8%	-31%	0%
CCCCNC(=O)Cn1c(=O)c2c(ncn2CCC(C)C)n(Cc2ccccc2)c1=O	-1	-5	1%	-12%	6%
Cc1cc(C)cc(-n2ncc3c2CCCC3NC(=O)CN2CCCC2=O)c1 (configuration not stated)	16	11	-11%	-5%	nt
COCC(=O)N1CCC2(CC1)CCN(c1ccccc1)CC2	nt	nt	nt	nt	1%
COc1ccc(Oc2ccc(N/C=C/C(=O)C(C)(C)C)cc2)cc1	39*	25*	3%	nt	-9%
SMILES	Shiga inhibitor	Cycloheximide cs	LmPK inhibitor	NS1 inh	FBPA Giardia inh
Cc1nc2c(C(=O)N3CCCCC3)cnn2c(C)c1Cc1ccccc1F	157*	71*	0%	-47%	5%
O=C(Nc1ccccn1)c1ccc2c(c1)OCCO2	39	26	?	nt	2%
[S-]C(=Nc1ccc(Cl)cc1)N[n+]1ccccc1	37*	30*	-2%	-2%	4%
O=C(O)c1ccc(N/N=C/c2cccc(C(F)(F)F)c2)cc1	84*	55*	-3%	-81%	2%
Cc1cccnc1NC(=O)Nc1ccc(F)cc1	69*	30	10%	-5%	2%
O=C(NC1CCc2ccccc21)c1cc(COc2ccc(F)cc2Cl)on1 (configuration not stated)	40	1	5%	1%	-2%
Cc1cccc(C(=O)NN/C=C/C(=O)c2ccccc2)c1	56*	31*	1%	26%	-19%
O=C(NC12CC3CC(CC(C3)C1)C2)c1cc([N+](=O)[O-])ccc1N1CCOCC1	-5	-2	-2%	4%	-14%
CC(=O)N/C(=C\c1ccccc1)C(=O)OCCCOC(=O)/C(=C/c1ccccc1)NC(C)=O	-34	-3	-12%	4%	nt
Cc1ccc(C(=O)O/N=C(\N)Cc2cccs2)c(Cl)c1	85*	82*	-19%	-111%	nt
CCOC(=O)N1CCc2c(sc3c2c(=O)n(-c2ccc(CC)cc2)c(=O)n3CC(=O)NCC2CCCO2)C1 (configuration not stated)	9	1	9%	22%	nt
O=C(CSc1ccc(Cl)cc1)Nc1cccc(-c2nc3ccccc3[nH]2)c1	-1	7	-2%	-2%	6%
CCOC(=O)C1CCCN(CCC(=O)Nc2cccc(F)c2)C1 (configuration not stated)	-6	-4	-2%	-4%	-7%
CC1CCc2sc(NC(=S)NC(=O)c3ccccc3)c(C#N)c2C1 (configuration not stated)	+	26*	-1%	8%	-8%
O=C(/C=C/c1ccccc1Cl)NCc1ccccc1	51*	29*	1%	-5%	0%
Cc1cc(NC(=O)c2cc(C(C)C)on2)no1	67*	48*	-13%	-48%	1%
CC(=O)c1ccc(Nc2nc(C)cc(C)n2)cc1	95	28*	3%	-11%	-2%
CC(=O)C=NCC(=O)O	nt	nt	nt	0%	nt
Cc1cc(C(=O)C(C)Sc2cccc[n+]2[O-])c(C)n1-c1ccc(Cl)cc1 (configuration not stated)	10	10*	9%	-33%	2%
O=C(O)c1ccc(COc2ccc3c4c(c(=O)oc3c2)CCC4)o1	-15	-1	17%	-1%	18%
COc1cccc(-c2cc(C(=O)NCCCn3ccnc3)no2)c1	103*	23*	-3%	0%	-7%
CCn1ccnc1CN(C)C(=O)C1CCC(=O)N(Cc2cccc(C(F)(F)F)c2)C1 (configuration not stated)	-27	26	-15%	23%	nt
O=C1c2cccc3c(N4CCCCC4)ccc(c23)C(=O)N1c1ccc(O)cc1	49	18*	-2%	nt	0%
O=C1CSc2ccccc2N1Cc1ccc(F)cc1	23	31*	0%	-75%	4%
COC(=O)C1C/C(=N/NS(=O)(=O)c2ccc(C)cc2)CS1 (configuration not stated)	17	-1	-6%	-1%	nt
COc1cccc(CN2CC(C(=O)NCC3CCOCC3)CCC2=O)c1 (configuration not stated)	3	1	-3%	5%	8%
O=C(O)CCCC(=O)Nc1cccc(-c2nc3ccccc3[nH]2)c1	-14	-3	-2%	-3%	-11%
